Results published in PubChem BioAssay.
Active and inactive are the calls of the source.

Columns and labels:
[1] = optical density shifts of acrAB sulA E. coli – strain DRC41, OD650, 48 h, E. coli filamentation inducer project, primary screen (AID 1152); details: higher = more signal, called active from +8 up or from −8 down;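 further: E. coli MC1000 strain DRC41 lacking acrAB efflux pump and sulA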
[2] = probe aLefty1 binding on compound microarray – biochemical, small-molecule microarray, 635/667 nm fluorescence, primary screen (AID 1153); details: higher = more signal;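 further: score merges spot fluorescence with signal-to-noise ratio from the scanned slide images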
[3] = plasmodial surface anion channel blockers, osmotic lysis – cell-based, P. falciparum Indochina, OD700, 1 h, primary screen (AID 1154); details: P. falciparum Indochina infected RBC osmotic lysis, higher = more signal, called active from +8 up or from −8 down
[4] = plasmodial surface anion channel blockers, osmotic lysis – cell-based, P. falciparum Indochina, OD700, 2 h, primary screen (AID 1155);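 further: lysis reports solute entry through the parasite surface anion channel PSAC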; details: P. falciparum Indochina infected erythrocytes, higher = more signal, called active from +8 up or from −8 down
[5] = changes in parasitized red cell lysis, either direction – P. falciparum Indochina, OD700, 3 h, PSAC antagonist project, primary screen (AID 1156); details: P. falciparum-infected erythrocytes, osmotic lysis, higher = more signal, called active from +8 up or from −8 down
[6] = plasmodial surface anion channel blockers, osmotic lysis – cell-based, P. falciparum Indochina, OD700, 18 h, primary screen (AID 1157); details: P. falciparum Indochina infected erythrocytes, osmotic lysis OD700, 18 h; higher = more signal, called active from +8 up or from −8 down
[7] = S6 kinase pathway phospho-S6 level changes – cell-based, A549, cytoblot, luminescence, serum-stimulated, primary screen (AID 1158); details: 5 h, higher = more signal;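 further: serum-stimulated A549 lung adenocarcinoma cells; signal is phosphorylated S6 detected by cytoblot immunostaining with HRP secondary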
[8] = target: NADPH oxidase 2 (Homo sapiens) (UniProt P04839); assay: compounds shifting NOX2 Amplex Red fluorescence – cell-based, HEK293-NOX2, PMA-stimulated, NOX inhibitor project, primary screen (AID 1159); details: 45 min, higher = more signal, called active from +8 up or from −8 down; further: test concentration not given here
NADPH oxidase 2 (Homo sapiens), sequence (P04839 whole entry, looked up): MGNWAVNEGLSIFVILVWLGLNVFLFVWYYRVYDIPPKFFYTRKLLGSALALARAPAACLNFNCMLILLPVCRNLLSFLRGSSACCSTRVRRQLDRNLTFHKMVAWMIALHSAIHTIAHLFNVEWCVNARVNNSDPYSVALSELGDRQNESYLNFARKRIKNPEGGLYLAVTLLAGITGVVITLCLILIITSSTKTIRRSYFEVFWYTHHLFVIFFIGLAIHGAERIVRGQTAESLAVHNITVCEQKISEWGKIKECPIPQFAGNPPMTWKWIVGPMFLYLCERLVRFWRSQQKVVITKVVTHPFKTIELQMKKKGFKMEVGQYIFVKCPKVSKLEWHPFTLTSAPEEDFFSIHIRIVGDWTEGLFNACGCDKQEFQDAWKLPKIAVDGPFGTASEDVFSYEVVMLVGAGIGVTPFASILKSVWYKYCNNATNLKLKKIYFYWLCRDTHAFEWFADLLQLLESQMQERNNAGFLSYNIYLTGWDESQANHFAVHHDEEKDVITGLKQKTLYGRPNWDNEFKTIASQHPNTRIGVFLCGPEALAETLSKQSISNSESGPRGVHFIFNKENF

[9] = target: NADPH oxidase 4 (Homo sapiens) (UniProt Q9NPH5); assay: compounds shifting NOX4 Amplex Red fluorescence – cell-based, HEK293-NOX4, tetracycline-induced, NOX inhibitor project, primary screen (AID 1160); details: HEK293-NOX4, Amplex Red H2O2 fluorescence, 45 min; higher = more signal, called active from +8 up or from −8 down
NADPH oxidase 4 (Homo sapiens), sequence (Q9NPH5 whole entry, looked up): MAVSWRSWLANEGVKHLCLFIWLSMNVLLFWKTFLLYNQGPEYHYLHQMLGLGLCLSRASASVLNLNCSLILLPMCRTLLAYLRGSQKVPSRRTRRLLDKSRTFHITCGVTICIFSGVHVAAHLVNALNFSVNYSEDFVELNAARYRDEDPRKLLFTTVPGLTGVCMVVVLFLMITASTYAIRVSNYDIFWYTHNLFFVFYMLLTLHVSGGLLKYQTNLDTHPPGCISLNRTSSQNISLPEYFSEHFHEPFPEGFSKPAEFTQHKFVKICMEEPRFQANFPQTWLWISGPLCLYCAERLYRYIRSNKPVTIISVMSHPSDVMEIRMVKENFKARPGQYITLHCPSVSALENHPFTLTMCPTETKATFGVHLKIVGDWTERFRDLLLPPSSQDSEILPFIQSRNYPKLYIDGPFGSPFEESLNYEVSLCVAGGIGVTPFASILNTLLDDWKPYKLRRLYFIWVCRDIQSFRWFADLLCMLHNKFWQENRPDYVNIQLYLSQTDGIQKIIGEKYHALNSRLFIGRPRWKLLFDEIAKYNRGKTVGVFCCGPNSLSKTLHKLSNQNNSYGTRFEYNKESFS

[10] = target: NADPH oxidase 5 (Homo sapiens) (UniProt Q96PH1); assay: compounds shifting NOX5 Amplex Red fluorescence – cell-based, HEK293-NOX5, NOX inhibitor project, primary screen (AID 1161); details: HEK293-NOX5, ionomycin, 45 min, higher = more signal
NADPH oxidase 5 (Homo sapiens), sequence (Q96PH1 whole entry, looked up): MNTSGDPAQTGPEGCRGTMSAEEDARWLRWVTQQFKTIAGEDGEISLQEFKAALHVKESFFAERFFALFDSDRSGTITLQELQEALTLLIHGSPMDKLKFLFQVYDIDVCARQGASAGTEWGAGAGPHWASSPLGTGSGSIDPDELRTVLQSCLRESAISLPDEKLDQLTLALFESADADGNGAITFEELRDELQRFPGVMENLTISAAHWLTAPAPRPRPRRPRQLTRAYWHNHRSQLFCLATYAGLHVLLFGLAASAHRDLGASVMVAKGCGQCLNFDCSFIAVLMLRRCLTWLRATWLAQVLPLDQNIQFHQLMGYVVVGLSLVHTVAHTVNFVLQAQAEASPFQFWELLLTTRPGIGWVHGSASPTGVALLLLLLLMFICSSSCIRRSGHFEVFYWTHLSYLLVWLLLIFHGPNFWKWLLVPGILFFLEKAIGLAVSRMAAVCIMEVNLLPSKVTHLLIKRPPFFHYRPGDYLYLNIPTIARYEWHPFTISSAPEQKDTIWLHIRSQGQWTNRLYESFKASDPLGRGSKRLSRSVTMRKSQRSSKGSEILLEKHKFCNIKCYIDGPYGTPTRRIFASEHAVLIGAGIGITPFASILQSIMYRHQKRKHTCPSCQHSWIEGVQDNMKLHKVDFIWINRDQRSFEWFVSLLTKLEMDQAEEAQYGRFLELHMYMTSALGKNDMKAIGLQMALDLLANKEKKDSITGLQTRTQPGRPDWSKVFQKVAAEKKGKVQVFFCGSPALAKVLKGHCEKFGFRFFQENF

SMILES	z-score [1]	composite z-score [2]	z-score [3]	z-score [4]	z-score [5]	z-score [6]	z-score [7]	z-score [8]	z-score [9]	z-score [10]
C=CCOC(=O)[C@H]1[C@@H]2C(=O)O[C@@H](c3ccccc3)[C@@H](c3ccccc3)N2[C@@H](c2ccc(OCCOC(=O)[C@H]3C[C@H]4C(=O)N5CCC[C@H]5C(=O)N4[C@H]3c3ccc(O)cc3)cc2)[C@]12C(=O)Nc1ccccc12	-0.827 (inactive)	0.227	1.72 (inactive)	1.25 (inactive)	1.58 (inactive)	0.889 (inactive)	-0.352	2.25 (inactive)	1.39 (inactive)	1.87
CN(C)CCCNC(=O)[C@@]1(C)c2ccccc2C(=O)N(Cc2cc(F)cc(C(F)(F)F)c2)[C@H]1c1ccc(CO)cc1	-0.0995 (inactive)	0.0391	2.41 (inactive)	0.159 (inactive)	1.32 (inactive)	-0.0617 (inactive)	-0.0103	-0.655 (inactive)	0.835 (inactive)	0.463
C[C@@]1([C@@H](NC(=O)c2ccccc2)c2ccc(-c3ccccc3)cc2)C[C@H]1C1CCCCC1	-2.22 (inactive)	0.476	-0.118 (inactive)	0.28 (inactive)	0.833 (inactive)	0.888 (inactive)	0.994	-0.658 (inactive)	-1.06 (inactive)	-0.782
COc1ccc(COC2OC[C@]3(C)[C@H]4C5=C(CN3C(=O)OC(C)(C)C)[C@H](C)C(CO)C(CO)C5CC[C@@H]24)cc1 (stereo not given in full)	-2.31 (inactive)	0.638	1.81 (inactive)	0.0544 (inactive)	1.95 (inactive)	0.741 (inactive)	-0.139	-0.543 (inactive)	-3.44 (inactive)	-3.88
C=CCNC(=O)[C@H]1[C@@H]2C(=O)O[C@@H](c3ccccc3)[C@@H](c3ccccc3)N2[C@@H](c2ccc(OCCO)cc2)[C@]12C(=O)Nc1ccc(C#CC3=CCCCC3)cc12	0.951 (inactive)	-0.101	2.36 (inactive)	1.66 (inactive)	-1.04 (inactive)	1.4 (inactive)	-0.571	1.24 (inactive)	-1.05 (inactive)	1.02
CC[C@@H]1C=C(C(=O)O)[C@H](c2ccco2)N1S(=O)(=O)c1ccc(C)cc1	-0.0046 (inactive)	-0.148	1.96 (inactive)	1.37 (inactive)	-0.0701 (inactive)	0.953 (inactive)	0.123	0.152 (inactive)	-0.589 (inactive)	-0.764
[N-]=[N+]=Nc1ccccc1C[C@]1(C(=O)NCC(O)CO)N=C(c2ccc(OCCCO)cc2)O[C@H]1c1ccccc1N=[N+]=[N-] (stereo not given in full)	0.394 (inactive)	-0.0295	29.2 (active)	29 (active)	0.581 (inactive)	2.68 (inactive)	0.0471	-2.76 (inactive)	-0.295 (inactive)	-1.67
O=C(NCc1ccccc1)[C@@H]1c2ccccc2C(=O)N(CC23CC4CC(CC(C4)C2)C3)[C@H]1c1ccc(CO)cc1	-1.09 (inactive)	-0.538	3.76 (inactive)	0.295 (inactive)	1.76 (inactive)	0.134 (inactive)	-0.366	-2.38 (inactive)	0.191 (inactive)	-1.55
